Some of the results follow. Calls of active or inactive are those of the source. Rule as the data show it, unless noted: active = activity above about 50%; inactive = the rest.
What was measured:
[1] = target: Tumor necrosis factor receptor superfamily member 10B (Homo sapiens) (UniProt O14763); assay: viability loss of caspase-8 NB7 cells with TRAIL – with/without TRAIL, luminescence panel, confirmation (AID 651596); conditions: NB7 neuroblastoma + caspase-8, TRAIL sensitization, NB7 Caspase-8, with TRAIL, mean of runs, at 10 µM, stronger effect = higher value
Sequence of Tumor necrosis factor receptor superfamily member 10B (Homo sapiens) (O14763 whole entry, looked up): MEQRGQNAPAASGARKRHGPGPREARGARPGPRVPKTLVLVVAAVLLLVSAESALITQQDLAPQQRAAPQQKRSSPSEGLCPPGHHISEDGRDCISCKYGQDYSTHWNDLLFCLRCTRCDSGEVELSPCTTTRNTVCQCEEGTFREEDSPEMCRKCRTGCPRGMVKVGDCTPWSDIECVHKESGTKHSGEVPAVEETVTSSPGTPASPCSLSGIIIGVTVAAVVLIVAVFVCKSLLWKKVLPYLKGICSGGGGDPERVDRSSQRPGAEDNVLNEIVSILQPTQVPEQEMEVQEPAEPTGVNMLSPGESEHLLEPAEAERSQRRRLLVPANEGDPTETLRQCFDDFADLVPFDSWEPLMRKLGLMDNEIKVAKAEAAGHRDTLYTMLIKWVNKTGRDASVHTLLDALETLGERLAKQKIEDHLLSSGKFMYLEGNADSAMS

[2] = as above; conditions: NB7 neuroblastoma + caspase-8, without TRAIL, NB7 Caspase-8, without TRAIL, mean of runs, at 10 µM
[3] = target: Tumor necrosis factor receptor superfamily member 10B (Homo sapiens) (UniProt O14763); assay: compound enhancement of TRAIL-induced cell killing – NB7 cells plus caspase-8, luminescence, panel, dose response (AID 652002); conditions: NB7 neuroblastoma +caspase-8, TRAIL sensitization, luminescence viability, NB7+Caspase-8, with TRAIL, run 1; at 12.5 µM (top of the series)
[4] = target: Tumor necrosis factor receptor superfamily member 10B (Homo sapiens) (UniProt O14763); assay: as above; conditions: NB7 neuroblastoma +caspase-8, TRAIL sensitization, luminescence viability, NB7+Caspase-8, with TRAIL, run 2; at 12.5 µM (top of the series)
[5] = as above; conditions: NB7 neuroblastoma +caspase-8, no TRAIL, compound-alone cytotoxicity counter-screen, luminescence viability, NB7+Caspase-8, run 1; at 12.5 µM (top of the series) unless noted
[6] = as above; conditions: NB7 neuroblastoma +caspase-8, no TRAIL, compound-alone cytotoxicity counter-screen, luminescence viability, NB7+Caspase-8, run 2; at 12.5 µM (top of the series) unless noted
[7] = target: COP9 signalosome complex subunit 5 (Homo sapiens) (UniProt Q92905); assay: blockers of CSN-driven cullin deneddylation – biochemical, fluorescence polarization, single concentration, SCF-Nedd8OG substrate, confirmation (AID 720654; in the data active = inhibition above about 50%;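 also: 0% = DMSO with enzyme and 100% = no enzyme wells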); conditions: Csn5 deneddylation of SCF-Nedd8OG, 90 min, at 16.6 µM, stronger effect = higher value
Sequence of COP9 signalosome complex subunit 5 (Homo sapiens) (Q92905 whole entry, looked up, one chain of several): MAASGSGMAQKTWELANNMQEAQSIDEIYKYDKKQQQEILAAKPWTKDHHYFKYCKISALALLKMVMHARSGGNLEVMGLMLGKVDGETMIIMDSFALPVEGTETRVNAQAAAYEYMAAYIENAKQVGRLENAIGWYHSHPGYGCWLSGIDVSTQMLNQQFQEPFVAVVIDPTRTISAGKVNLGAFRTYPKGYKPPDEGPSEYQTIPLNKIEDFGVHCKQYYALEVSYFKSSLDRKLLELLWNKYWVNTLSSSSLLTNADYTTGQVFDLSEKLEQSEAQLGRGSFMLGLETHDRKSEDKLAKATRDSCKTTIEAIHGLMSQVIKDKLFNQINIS

[8] = target: 72 kDa type IV collagenase (Homo sapiens) (UniProt P08253); assay: human MMP-2 inhibitors, single-point check – biochemical, fluorescence, single concentration, counter-screen for CSN deneddylation inhibitor project, confirmation (AID 720655;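 active = corrected plate-normalized z-score of 5 or more, or -5 or less, or inhibition of 15% or more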;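 also: plate controls were DMSO wells with enzyme for no effect and buffer wells lacking MMP-2 for full effect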); conditions: recombinant MMP-2, FRET substrate fluorescence, 60 min; at 16.6 µM
Sequence of 72 kDa type IV collagenase (Homo sapiens) (P08253 whole entry, looked up): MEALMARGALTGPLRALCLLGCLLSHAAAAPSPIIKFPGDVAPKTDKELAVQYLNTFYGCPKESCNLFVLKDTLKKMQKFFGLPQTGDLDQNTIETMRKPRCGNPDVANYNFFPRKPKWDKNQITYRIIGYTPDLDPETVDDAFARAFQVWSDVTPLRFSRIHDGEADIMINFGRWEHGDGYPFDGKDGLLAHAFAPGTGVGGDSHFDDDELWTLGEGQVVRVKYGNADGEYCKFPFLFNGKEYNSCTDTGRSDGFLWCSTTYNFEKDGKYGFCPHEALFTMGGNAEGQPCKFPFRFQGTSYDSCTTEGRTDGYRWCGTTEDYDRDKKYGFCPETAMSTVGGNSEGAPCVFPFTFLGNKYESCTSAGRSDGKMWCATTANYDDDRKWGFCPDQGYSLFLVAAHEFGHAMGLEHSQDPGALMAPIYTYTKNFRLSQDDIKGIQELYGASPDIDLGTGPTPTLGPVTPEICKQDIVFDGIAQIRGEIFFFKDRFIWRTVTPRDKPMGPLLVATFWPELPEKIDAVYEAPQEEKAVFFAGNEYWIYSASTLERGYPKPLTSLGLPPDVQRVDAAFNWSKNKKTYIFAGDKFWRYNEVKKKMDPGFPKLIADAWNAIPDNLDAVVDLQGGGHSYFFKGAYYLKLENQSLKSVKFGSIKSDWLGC

Prothrombin (Bos taurus) = Prothrombin (Bos taurus) (UniProt P00735); assay: thrombin cleavage blockers, FP readout – biochemical, fluorescence polarization, single concentration, counter-screen for CSN deneddylation inhibitor project, confirmation (AID 720656;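 active = inhibition at or above a set limit, with a fluorescence interference ratio between 0.5 and a set maximum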); conditions: bovine thrombin cleavage of Ub4-pepOG, at 16.6 µM, stronger effect = higher value
Sequence of Prothrombin (Bos taurus) (P00735 whole entry, looked up): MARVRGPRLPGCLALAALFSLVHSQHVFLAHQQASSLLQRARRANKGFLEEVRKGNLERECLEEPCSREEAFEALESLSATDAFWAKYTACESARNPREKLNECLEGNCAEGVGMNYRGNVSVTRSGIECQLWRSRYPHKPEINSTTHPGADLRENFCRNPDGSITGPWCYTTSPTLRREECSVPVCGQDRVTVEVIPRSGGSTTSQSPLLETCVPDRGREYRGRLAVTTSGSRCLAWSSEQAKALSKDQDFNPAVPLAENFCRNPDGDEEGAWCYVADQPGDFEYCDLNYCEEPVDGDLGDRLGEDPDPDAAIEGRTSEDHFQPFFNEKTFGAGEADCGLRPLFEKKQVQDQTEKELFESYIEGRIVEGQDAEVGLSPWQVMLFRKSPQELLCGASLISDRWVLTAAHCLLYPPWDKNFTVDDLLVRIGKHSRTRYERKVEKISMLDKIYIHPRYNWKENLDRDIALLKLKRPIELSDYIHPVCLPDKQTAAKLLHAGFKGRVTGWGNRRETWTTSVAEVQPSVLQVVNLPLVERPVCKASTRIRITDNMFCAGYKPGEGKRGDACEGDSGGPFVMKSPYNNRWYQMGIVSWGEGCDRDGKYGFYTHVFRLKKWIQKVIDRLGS

Compound | activity [1] [%] | activity [2] [%] | activity, % sensitization [3] [%] | activity, % sensitization [4] [%] | activity, % sensitization [5] [%] | activity, % sensitization [6] [%] | inhibition [7] | inhibition [8] | inhibition (Prothrombin (Bos taurus))
O=c1[nH]c(=S)[nH]c2c1C(c1ccc(Cl)c(Cl)c1)OC(CCc1ccccc1)C2 (stereo not given) | 57.9 | 37.3 | -9.52 | -15.8 | -5.58 | 14 | – | – | –
CCN(CC)c1ccc(NC(=O)Nc2ccccc2)cc1 | 52 | 47 | 37.6 | 44.7 | 12 | 31.2 | – | – | –
O/C(=C\c1ccc2ccccc2n1)c1ccc(O)cc1O | 62.3 | 42.8 | 31.9 | 48.7 | 1.18 | 20.3 | – | – | –
C#CC(=O)CC1(CN(Cc2ccccc2)C(=O)OC(C)(C)C)CCCCC1 | 97.7 | 49.4 | 78.9 | 34.5 | 89.9 | 57.8 | – | – | –
COc1cc(/C=C2/C(=O)NN(c3cccc(Cl)c3)C2=O)cc(Br)c1O | – | – | – | – | – | – | 27.3% (inactive) | -17.1% (inactive) | 36.3% (active)
O=C(O)C(c1ccccc1)N1C(=O)/C(=C\c2ccc(-c3cccc(Cl)c3)o2)SC1=S (stereo not given) | – | – | – | – | – | – | 14.6% (inactive) | -20.6% (inactive) | 51.9% (active)
COc1cccc(NC(=O)Nc2nccc(C)n2)c1 | 64.5 | 53 | 46.7 | 47.6 | 25.8 | 11.9 | – | – | –
CC(C)(C)OC(=O)[C@H](Cc1ccccc1)NC(=O)c1[nH]cnc1C(=O)Nc1ccccc1F | 54.9 | 54.8 | 16.8 | -4.6 | 6.22 | 2.55 | – | – | –
O=C(N/N=C/c1cccnc1)c1ccc2c(c1)OCO2 | 51.9 | 42.5 | 32.8 | 32.4 | 32.2 | 46.2 | – | – | –
Cc1ccc(C(=O)O)cc1-c1ccc(/C=C2\SC(=O)N(CC(=O)Nc3ccc4c(c3)OCO4)C2=O)o1 | – | – | – | – | – | – | 155% (active) | -3.01% (inactive) | 7.47% (inactive)
COc1ccc2[nH]c3c(C)c4cc[n+](C)cc4c(C)c3c2c1 | – | – | – | – | – | – | -33.2% (inactive) | -35.8% (active) | 12.2% (inactive)
CC(=O)c1ccc(NC(=O)Nc2cccnc2)cc1 | 52.1 | 45 | 32.2 | 44.9 | 35.1 | 43.9 | – | – | –
CS(=O)(=O)c1ccc2c(c1)SC1=NC(=O)/C(=C/c3ccco3)C(=N)N12 | – | – | – | – | – | – | 50% (inactive) | 4.65% (inactive) | 41.6% (active)
CSc1ccc(/C=C/c2ccc3cccc(O)c3n2)cc1 | 48.5 | 53.9 | 31.9 | 41.1 | 23.2 | 36.6 | – | – | –
COCCNC(=O)c1cc(-c2ccc(-c3ccccc3)cc2)nc2ccccc12 | 57.7 | 44.5 | 36.7 | 40.6 | 51 | 41.3 | – | – | –
COc1cc(SC#N)ccc1N=Cc1c(C)[nH]n(-c2ccc(Cl)cc2)c1=O | 66.9 | 41.2 | -29.2 | -11.6 | -15.4 | -20.1 | – | – | –
COc1ccc(-c2noc(-c3ccc4c(c3)OCO4)n2)cc1 | – | 49.9 | – | – | – | – | – | – | –
C=CCC1=C/C(=C\c2c(N)n3nc(CC(=O)N4CCOCC4)sc3nc2=O)C=C(OC)C1=O | – | – | – | – | – | – | 16.7% (inactive) | -4.68% (inactive) | 72.6% (active)
Cc1ccc(S(=O)(=O)Nc2ccccc2C(=O)Nc2nc(-c3ccc(F)cc3)cs2)cc1 | 56.5 | 51.6 | 32 | 39.6 | 24.6 | 40.4 | – | – | –
CCOC(=O)c1cnc2c(-c3ccccc3)cnn2c1N | 62.2 | 54.7 | 38.5 | 22.1 | 13.3 | 5.35 | – | – | –
O=C(CSc1nc2ccccc2c(=O)[nH]1)Nc1nc(-c2ccc(Br)cc2)cs1 | – | – | – | – | – | – | 105% (active) | 16.9% (active) | -37.2% (inactive)

— PubChem BioAssay
